Compound activity from PubChem BioAssay.
Only some compounds are listed: those with a hit (about 2.4% of all), similar ones and a draw of the others.
aSyn yeast inh: qHTS of alpha-syn Inhibitors | Yeast expressing alpha-synuclein, growth rescue, BacTiter-Glo, 24 h | Potency, µM (top dose mostly 46.1 µM), usual class: activators | 0.14% of 370,000 active; further: nearly all actives have a fitted effect of over 65% in size
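Readout is rescue of growth in alpha-synuclein-expressing yeast, so inhibitors of toxicity appear as activators. Growth after 24 hr at 30 deg C in galactose medium is quantified by luminescence.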
TDP43 rescue: qHTS of TDP-43 Inhibitors. TDP-43 expressing yeast growth rescue, BacTiter-Glo, 24 h. Potency, µM (top dose mostly 46.1 µM), usual class: activators. 1.8% of 410,000 active. AID 652104, 2013; further: nearly all actives have a fitted effect of over 50% in size
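Yeast expressing TDP-43 (pregrown in raffinose, seeded at OD600=0.02 in galactose medium) exposed to compounds 24 hr at 30 deg C. Growth read by BacTiter-Glo luminescence; rescue of toxicity appears as increased signal.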
FUS suppressor: qHTS for Suppressors of FUS Proteinopathy: Primary screen using FUS-linked yeast assay; AID 1347120, 2019; Potency, µM (doses to about 76.6 µM), hits mostly activators; S. cerevisiae FUS-expressing, growth rescue, OD600, 24 h; 0.24% of 390,000 active; further: nearly all actives have a fitted effect of over 55% in size
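Compound concentration series was pinned onto galactose-induced FUS-expressing yeast seeded at OD 0.005. Plates sat 24hr at 30C; absorbance at 600 nm gave growth. DMSO served as background control.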
A-T KAP1 phos: qHTS Assay for Identifying a Potential Treatment of Ataxia-Telangiectasia | Potency, µM (doses to about 57.5 µM), actives largely listed as activators | F2112 A-T fibroblasts, KAP-1 phosphorylation AlphaLISA; neocarzinostatin DNA damage 30 min before lysis | 0.19% of 320,000 active; further: nearly all actives have a fitted effect of over 45% in size
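ATM-like activity read as KAP-1 phosphorylation via AlphaLISA donor/acceptor antibody pairs after lysis and 6 hr at 25C. Cells were ATM-null patient fibroblasts (F2112, hTERT), dosed 60 min, then exposed to the DSB inducer NCS for 30 min.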
Mito fusion act: qHTS Assay for Small Molecule Inhibitors of Mitochondrial Division or Activators of Mitochondrial Fusion; S. cerevisiae fusion-defective mutant growth rescue, CellTiterGlo 48 h; Potency, µM (doses to about 46.1 µM), most hits filed as activators; 0.23% of 320,000 active; further: nearly all actives have a fitted effect of over 45% in size
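Yeast fusion mutant, YPEG (non-fermentable carbon), compound, 48 h at 37C non-permissive; CellTiterGlo added, 10 min RT, luminescence read. Rescued growth = division inhibition.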
Abeta yeast res: qHTS for compounds that reverse cellular toxicity of Amyloid beta (A-beta) peptide in yeast: Primary Screen; 0.063% of 410,000 active; Potency, µM (doses to about 46.1 µM), most hits filed as activators; yeast expressing A-beta42, growth rescue, OD600, 48 h; response scale: 0% DMSO, 100% iron-clioquinol control; further: nearly all actives have a fitted effect of over 55% in size
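Yeast A-beta toxicity model in growth medium with pinned compounds, 48 h at 30 C; growth read as absorbance at 600 nm. Normalized to FeCl3/clioquinol equimolar mix (positive) and DMSO (negative).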
Hits are given with their value; 0 = inactive; ? = inconclusive; - = not tested or not shown; ! = a repeat was not active; [ ] = another dose, or the depositor's remark. The call rests on the fitted dose curve; in most records, active means well fitted curve in the direction sought with a large enough effect; inconclusive means small, poorly fitted or top-dose-only effect, or another doubt; inactive means no such curve, though single readings can be large; an effect the other way counts as inactive or inconclusive.

SMILES | aSyn yeast inh | TDP43 rescue | FUS suppressor | A-T KAP1 phos | Mito fusion act | Abeta yeast res
CC(=O)N1CCc2nc3sc(C(=O)c4ccc(F)cc4)c(N)c3c(C(F)(F)F)c2C1 | - | 28.2µM | 0 | - | - | 0
S=c1[nH]nc(COc2ccccc2)n1/N=C/c1ccccc1Cl | 0 | 0 | 0 | 5µM | 0 | 0
Cc1ccc(C)c(N2CCN(C(=O)c3ccc(N4CCCC4=O)cc3)CC2)c1 | 0 | 20µM | 0 | 0 | 0 | 0
CC(C)(C)C(=O)C(Cc1ccccc1Cl)n1cncn1 (stereo not drawn) | 0 | 7.1µM | 0 | 0 | 0 | 0
CN(C)c1ccc(C(=O)c2ccccc2)cc1 | 0 | 12.6µM | 0 | 0 | 0 | 0
O=C(c1ccc(COc2ccccc2)o1)N1CCN(S(=O)(=O)c2ccccc2Cl)CC1 | 0 | 15.8µM | 0 | 0 | ? | 0
COc1ccc2c(c1)CN1CN(Cc3ccc(F)cc3)S(=O)(=O)CC21 (stereo not drawn) | - | - | 0 | - | - | -
Cc1cccc(OCc2nc(CC(=O)Nc3ccc(C)cc3C)cs2)c1 | - | 0 | 0 | - | - | 0
CCOC(=O)c1sc(-c2ccc(F)cc2)cc1N | 0 | 0 | 0 | 0 | 0 | 0
Cc1cc(C)c2c(N)c(C(=O)Nc3ccccc3Br)sc2n1 | 0 | 0 | 0 | 0 | 0 | 0
COc1cc(OC)c(/C=C2\C(=O)Nc3ccccc32)c(OC)c1 | 0 | 0 | 0 | 0 | 0 | 0
CCOc1ccccc1-c1nc(-c2ccncc2)no1 | 0 | 18µM | 0 | - | 0 | 0
O=c1c2[nH]c3ccc(Cl)cc3c2ncn1CCN1CCCCC1 | 0 | 0 | 0 | 28.2µM | 0 | 0
O=C(CN1C(=O)c2cccnc2Sc2ccccc21)Nc1cc(F)ccc1F | - | 0 | 0 | - | - | 0
CCCN(Cc1ccccc1)C(=S)Nc1ccc(F)cc1 | 0 | 17.8µM | 0 | 0 | 0 | 0
CCN1CCCCC(NC(=O)c2ccc(C)cc2)C1=O (stereo not drawn) | - | - | 0 | - | - | -
CC(=O)c1cc(-c2ccc(F)cc2)n(CCC(=O)NCc2ccc(C)cc2)c1C | - | 0 | 0 | - | - | 0
Cn1nc(C(F)(F)F)c(C(=O)Nc2ccc(F)cc2F)c1Cl | 0 | 0 | 0 | 0 | 0 | 0
COc1cn(CC(=O)Nc2cc(C)ccc2C)c(CN2CCCCC2)cc1=O | - | 0 | 0 | - | - | 0
COc1ccc(NC(=O)C2CC(c3c(F)cccc3Cl)=NO2)cc1 (stereo not drawn) | 0 | 13µM | 0 | 0 | 0 | 0
COc1ccc2sc(-c3ccc(SC)cc3)c(C#CC(C)(C)O)c2c1 | 0 | 0 | 0 | ? | 0 | 0
Cc1ccc(-c2ccnc3cc(C)nn23)cc1 | 0 | 20µM | 0 | 0 | 0 | 0
Cn1c(C(=O)O)cc2cc(Oc3ccccc3)ccc21 | 0 | 22µM | 0 | 0 | 0 | 0
Cc1ccnc(Sc2ccc([N+](=O)[O-])cc2[N+](=O)[O-])n1 | 0 | 20µM | 0 | 0 | 0 | 0
COc1ccc(OC)c(C(c2nnnn2C2CCCC2)N2CCN(c3ccccc3F)CC2)c1 (stereo not drawn) | 0 | 31.6µM | 0 | 0 | 0 | 0
SMILES | aSyn yeast inh | TDP43 rescue | FUS suppressor | A-T KAP1 phos | Mito fusion act | Abeta yeast res
CC1=C(C(=O)Nc2cccc(C(F)(F)F)c2)C2(CCCCCC2)OC1=O | - | 0 | 0 | - | - | ?
COC(=O)c1ccc(CSc2nnc(Nc3ccc(OC)cc3)s2)o1 | 0 | 0 | 0 | 0 | 0 | 0
CC(C)c1nc2sc3c(=O)[nH]cnc3c2c2c1CCC2 | 0 | 0 | 0 | 0 | 0 | 0
Cc1ccc(C(=O)NC(=S)NNC(=O)c2ccc([N+](=O)[O-])cc2)cc1 | 0 | ? | 0 | 0 | 0 | ?
COc1ccc(CCNC(=O)CSc2ncc3c(n2)-c2cc(Cl)ccc2N(Cc2ccccc2)S3(=O)=O)cc1OC | - | 0 | 0 | - | - | 0
CN1CCc2c(sc3nc(SCC(N)=O)n(-c4ccccc4)c(=O)c23)C1 | 0 | 0 | ? | 0 | 0 | 0
COc1ccc(Cl)cc1NC(=S)NCCc1ccc(F)cc1 | 0 | 31.6µM | 0 | 0 | 0 | ?
CCCNC(=O)C1(C)CCCN(C(=O)C2(c3ccc(Cl)cc3)CCCC2)C1 (stereo not drawn) | 0 | 35µM | 0 | - | - | 0
Cc1cc2nccc(-c3ccncc3)n2n1 | 0 | 0 | 0 | 0 | 0 | 0
O=C(CC(=O)c1ccncc1)c1ccccc1 | 20µM | ? | - | - | - | 0
O=C(COC(=O)c1ccc(Sc2ncn[nH]2)c([N+](=O)[O-])c1)Nc1ccc(Cl)cc1 | - | - | 0 | - | - | -
Cn1cc(C(N)=O)c2ccccc21 | 0 | 0 | 0 | 0 | 0 | 0
O=S(=O)(Nc1ccc2c(c1)OCO2)c1cccc(Br)c1 | 0 | 12.6µM | - | 0 | 0 | 0
Cc1ccc(NC(=O)CN(C)C(=O)c2cccnc2Nc2cccc(C(F)(F)F)c2)cc1 | 0 | 20µM | 0 | 0 | 0 | 0
CCOc1ccccc1C(=O)N(Cc1cccs1)c1ccc(Cl)cc1 | - | 22µM | 0 | - | - | 0
CC(C)N(C(=O)Cn1cc(S(=O)(=O)Cc2ccc(C(F)(F)F)cc2)c2ccccc21)C(C)C | - | 0 | 0 | - | - | 0
Cc1ccc(C(=O)OCc2nnc(-c3ccccc3)o2)o1 | 0 | 17.8µM | 0 | 0 | 0 | 0
CSc1ccc(-c2nc3cnccn3c2Nc2ccc3c(c2)OCO3)cc1 | 0 | 25µM | 0 | - | 0 | 0
CCOC(=O)C1=C(C)N=c2s/c(=C\c3ccc(OCC(=O)O)cc3)c(=O)n2C1c1ccccc1 (stereo not drawn) | 0 | 0 | ? | 0 | 0 | 0
O=C(CSc1cccc[n+]1[O-])N1CCCCCC1 | 0 | 0 | 0 | 0 | 0 | 0
O=C(Nc1nnc(-c2ccc(F)cc2)o1)c1cccc([N+](=O)[O-])c1 | ? | 11.2µM | 0 | 0 | 0 | ?
CC(C)(C)C(O)C(Cc1ccccc1Cl)n1cncn1 (stereo not drawn) | 0 | 35µM | 0 | 0 | 10µM | 0
Cc1ccc(NC(=O)c2ccc(CS(=O)(=O)Cc3ccccc3C)o2)c(C)c1 | - | - | 0 | - | - | -
CCOC(=O)c1cc2c(=O)n3ccccc3nc2n(C(C)C)c1=NC(=O)C(C)(C)Oc1ccc(Cl)cc1 | - | 0 | 0 | - | - | 0
Cc1ccccc1-c1nnn(CC(=O)Nc2sc3c(c2C#N)CCC(C(C)(C)C)C3)n1 (stereo not drawn) | 0 | 0 | 0 | - | - | 0
COc1ccccc1N1CCN(C(=O)c2sc3nc(C)nc(N4CCN(c5ccccn5)CC4)c3c2C)CC1 | 0 | 0 | 0 | 0 | 28.2µM | 0
Cc1ccc(C)c(Cn2c3ccccc3c3cnn(CC(=O)NC4CCCCCC4)c(=O)c32)c1 | - | 0 | 0 | - | - | 0
COC(=O)c1cn(NC(=O)c2cnccn2)c(=O)c2ccccc12 | 22µM | ? | 0 | 0 | 0 | 0
CCOC(=O)Cn1c(=O)n(-c2ccccc2OC)c2nc(-c3ccccc3)nc(C(N)=O)c21 | ? | 0 | ? | - | - | 0
